# Screens: PubChem, Broad Institute
# A selection follows.
# aSyn UTR act: Activators via SNCA 5'UTR binding, MLPCN | 300,000 compounds, 7.1% hits | activity score, % (tested at 7.5 µM), hits read low | alpha-synuclein 5'UTR reporter, activators screen; in the data active = activity score below about -60%
# The depositor's hits bear a star.
SMILES,aSyn UTR act
CC(=O)c1c(C)[nH]c(C(=O)Nc2cccc(S(=O)(=O)N(C)C)c2)c1C,-153*
Nn1c(-c2cccs2)nc2sc3c(c2c1=O)CCCC3,-149*
CCOc1ccc2nc(SCc3ccc(F)cc3)sc2c1,-68*
CCCn1nnc(NC(=O)c2cccc(OCC)c2)n1,-141*
O=C(NCc1ccncc1)Nc1ccc2c(c1)OCO2,-64*
Cc1cccc(NC(=O)c2cc3ccccc3o2)c1,-272*
CN(C)/C=N/C(=S)Nc1ccc(Cl)cc1Cl,-107*
COc1ccc(NC(=O)c2ccc(-c3csc(C)n3)cc2)cc1,-195*
Cc1cc(NCCCn2ccnc2)n2ncc(-c3ccc(Cl)cc3)c2n1,60
O=c1nc2c(-c3cccc(Br)c3)n[nH]n2c2ccccc12,-176*
Cn1c(C(=O)NCCC2=CCCCC2)cc2c(=O)n3ccccc3nc21,-70*
O=C(CSc1nnc(-c2cccnc2)o1)Nc1cccc(F)c1,-86*
CN(C)CCNc1oc(/C=C/c2ccccc2)nc1C#N,-98*
Cc1ccc(S(=O)(=O)c2nc(S(=O)(=O)CCO)sc2N2CCOCC2)cc1,-96*
OCCNc1c2ccccc2nc2ccccc12,-167*
CCOC(=O)c1cnc2c(ccc3ccccc32)c1Cl,-87*
COc1ccc(-c2cn3cccnc3n2)cc1Br,-66*
O=C(N/N=C/c1ccc([N+](=O)[O-])s1)c1ccccc1,68
COC(=O)c1cnc(SCC(=O)c2ccccc2)n1C,-94*
Cc1cccc(S(=O)(=O)N/N=c2\sc3ccccc3n2C)c1,-175*
CC(=O)c1coc2c1cc(O)c1ccccc12,-83*
N/C(=N\OC(=O)CCC1CCCC1)c1ccccn1,-133*
Oc1ccc(Cl)cc1N=Nc1ccccc1,-70*
CCOC(=O)c1ccc(NC(=O)C(CC)CC)cc1,-98*
O=C(/C=C/c1cccs1)NCc1ccccc1,-110*
SMILES,aSyn UTR act
COc1cc(C(=O)N/N=C/c2cn(Cc3ccccc3)c3ccccc23)ccc1O,57
CCOc1ccccc1C(=O)N[C@H](C(=O)Nc1nc2c(s1)CCCC2)C(C)C,-87*
O=C(NNC(=O)c1cc2ccccc2oc1=O)c1ccccc1,-108*
COc1cc(/C=N/Nc2nc(-c3ccc(S(=O)(=O)N(C)C)cc3)cs2)ccc1O,-78*
Cn1c(-c2ccc(F)cc2)cnc1SCC(=O)Nc1ccccc1N1CCOCC1,-193*
O=C(CSCC(=O)Nc1nc(-c2ccc3c(c2)OCO3)cs1)Nc1nccs1,-111*
O=C(CCl)Nc1ccc2c(c1)OCO2,-90*
COc1n[nH]c(C(=O)Nc2nc3ccccc3s2)c1[N+](=O)[O-],-79*
COc1cccc(-c2noc(-c3ccc(Cl)nc3)n2)c1,-182*
Cc1nn(CCOc2ccccc2)c(=O)n1-c1ccc(F)cc1,-65*
CCC/C(=N\NC(=O)c1csc(C)c1C)c1cccs1,-109*
Cc1nc2c(oc3ccccc32)c(=O)o1,-84*
Cc1ccc(-c2csc(NC(=S)NC(=O)c3cccs3)n2)cc1,-77*
COCCCN(C(C)=O)c1nc(-c2ccc(OC)cc2)cs1,-105*
COc1ccccc1N=c1oc2cc(O)ccc2cc1C(N)=O,-74*
O=C(CSC1=NCCS1)Nc1nc2c(s1)CCCC2,-104*
Cc1ccc2cc(C#N)c(NCc3ccco3)nc2c1,-67*
CC(=O)c1cccc(Nc2ccc(-c3ccccc3F)nn2)c1,-155*
O=C(c1cc2c(=O)n3ccccc3nc2s1)N1CCOCC1,-98*
CCOc1cc(CNCCCN2CCOCC2)cc(Br)c1OCc1ccccc1Cl,96
Cc1cc(C)c2sc(NC(=O)C3CC3)nc2c1,-89*
CC(C)c1cc(C(C)C)c(S(=O)(=O)N2c3ccccc3[C@]3(Br)C[C@H]4C(=O)N[C@@H](Cc5ccccc5)C(=O)N4[C@H]23)c(C(C)C)c1,65
Cc1ccc(N=C/C(C(=O)C(F)(F)F)=C(\O)c2ccco2)cc1Cl,-184*
COc1ccc(C)cc1NC(=O)Nc1ccc(C(=O)N2CCCC2)cc1,-64*
O=C(CNc1cccc(F)c1)N1CCc2ccccc2C1,-195*
SMILES,aSyn UTR act
Cc1ccsc1/C=N/n1cnc2sc(C)c(C)c2c1=O,-101*
c1ccc2c(-n3cccn3)cccc2c1,-83*
COc1ccc(N/N=C(\C#N)C(=N)N2CCCCC2)cc1,-82*
CCOc1ccc(CCNC(=O)COC(=O)c2cccc(N(C)C)c2)cc1OCC,-90*
O=C(NCCc1ccccc1Cl)c1ccc2nc3ccccc3c(=O)n2c1,-100*
Cc1ccc(-c2nc(-c3ccccc3)no2)cc1,57
CC(C)OC(=O)c1cc2ccccc2[nH]1,-84*
CCOC(=O)N1CCN(c2nc(-c3ccc(OC)cc3)no2)CC1,-88*
CNC(=S)N1CCN(c2nc3ccccc3s2)CC1,-75*
CC1Sc2ccc(C(=O)Nc3ccccc3OC(F)F)cc2NC1=O (stereo unspecified),-81*
O=C(Nc1ccc2c(c1)OCO2)N1CCOCC1,-84*
COCc1cc(C)nc2sc(C(=O)Nc3nccs3)c(N)c12,-121*
Cn1cnc2cc(NC(=O)COc3ccccc3)ccc21,-117*
COc1ccccc1-n1c(C)cc(/C=C2\C(=N)N3N=C(CC(=O)N4CCOCC4)SC3=NC2=O)c1C,-72*
O=C(Nc1cnc2ccccc2c1)N1CCOCC1,-109*
O=C(Nc1cccc(-c2ccc(N3CCCCC3)nn2)c1)C(F)(F)F,96
CN1CCc2c(sc3nc(SCC(=O)NCc4ccco4)n(-c4ccccc4)c(=O)c23)C1,-84*
Clc1c(-c2ccccc2)nnn1-c1ccccc1,-65*
CC1CCCCN1S(=O)(=O)c1ccc(C(=O)Nc2sccc2C(N)=O)cc1 (stereo unspecified),-106*
Cc1ncoc1C(=O)Nc1ccc(Oc2ccccc2)cc1,-104*
COC(=O)Nc1ccc(OCc2ccccc2)cc1,-112*
C/C(=N\NC(=O)c1sccc1-n1cccc1)c1cccs1,-80*
CCOc1ccc(NC(=O)c2ccc(OC)cc2)cc1,-114*
O=C(Nc1cccc(F)c1)Nc1ccc2c(c1)OCO2,-99*
Cc1ccc(N/N=C(\C#N)C(=N)N2CCOCC2)cc1,-141*
SMILES,aSyn UTR act
CCOc1ccc(C(=S)NC2CCCCC2)cc1,-100*
CCN=C1NN=C(c2ccc(C)cc2)CS1,-128*
Cn1cccc1C(=O)N/N=C/c1c(Cl)cccc1Cl,-100*
Cn1ccsc1=NC(=O)c1ccc(Cl)cc1,-197*
Cc1cc(Cl)n2c(nc3ccccc32)c1C#N,89
CCOC(=O)c1ccc(N2CN(CC)CNC2=S)cc1,64
CC(C)OCCCNC(=O)c1ccc(Br)cc1,-73*
COCCNC(=O)/C(C#N)=C/c1cc(C)n(-c2ccc(C)cc2)c1C,-133*
Cc1c(C(=O)Nc2cc(F)ccc2F)sc2nc3n(c(=O)c12)CCCCC3,-118*
COc1ccc2nc(SCC(=O)/C(C#N)=C(\C)N)[nH]c2c1,-76*
CC(C)CNC(=O)c1cc(-c2ccc(Cl)c(Cl)c2)on1,-118*
